Assay results: PubChem BioAssay AID1347416 (National Center for Advancing Translational Sciences (NCATS), 2020)
Out of some 4,100 compounds screened, about 1,600 (39%) were called active. Not shown: some 25% with an inconclusive outcome. Calls come from the whole dose curve; as a rule, active = well fitted inhibition curve with a large enough effect; inconclusive = small, poorly fitted or top-dose-only effect; inactive = no such curve, though single readings can be large or run the other way. This is one part of the list.

Experiment: qHTS Validation assay for Inhibitors of Plasmodium falciparum Dd2 growth in vitro; note: nearly all actives have a fitted effect of over 70% in size
Details: P. falciparum Dd2 in RBCs, SYBR Green growth, 72 h; series mostly up to 28.7 µM; activity change, negative = inhibition: at the top concentration
How it was run: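 P. falciparum Dd2-infected red blood cells (2.5% hematocrit, 0.3% parasitemia) grown 72 h at 37 °C under 5% O2 with compounds in a titration, 29 uM to 0.5 nM final. Growth read as SYBR Green-1 fluorescence after ~16 h lysis; artesunate 300 nM as positive control.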
% is set by controls: 0 for no effect and ±100 for the full control effect; potency is the fitted concentration of half-maximal effect.

Potency, active:
COc1cccc(CN2CCc3c(cc(C(=O)NCc4ccccn4)n3C)C2)c1 15 µM, Cc1cc(C)c(S(=O)(=O)n2ccc(-c3ccc(OCCN(C)c4ccccn4)cc3)n2)c(C)c1 7.5 µM, COc1ccc(-c2cn3c(n2)sc2cc(C(=O)NCCCN4CCCCC4)ccc23)cc1 4.73 µM, N#Cc1c(N2CCN(c3ccc(F)cc3)CC2)nc(N)c2c(N)nc3c(c12)CC(=O)N3C1CC1 0.668 µM, COc1ccc(OC)c(-n2c(-c3cccc(O)c3)n[nH]c2=S)c1 4.22 µM, COc1cc2nc(NCc3ccccc3)n3nc(-c4ccccc4)nc3c2cc1OC 0.422 µM, O=C(CCl)N(c1ccccc1)c1c[nH]c2ccccc12 2.11 µM, COc1ccc(CC(=O)N2CCC(Oc3ncccc3C(=O)N3CCCCC3)C2)cc1 (stereo not given) 9.44 µM, O=C1CC2(CCN([S+](=O)([O-])c3cccc(C(F)(F)F)c3)CC2)Oc2ccccc2N1c1ccccc1 6.68 µM, CCCOc1ccc(CCc2n[nH]c(=S)n2Cc2ccccc2)cc1 5.31 µM, CC(C)Oc1ccc(CCc2n[nH]c(=S)n2Cc2ccccc2)cc1 5.31 µM, CCOC(=O)C1CCCN(C(=O)c2ccc3c(c2)N(Cc2ccccc2)C(=O)c2ccccc2S3(=O)=O)C1 (stereo not given) 6.68 µM, COc1ccc(C2C=C(c3ccc(Cl)cc3)Nc3nc(-c4ccc(Cl)cc4)nn32)cc1 (stereo not given) 0.237 µM, CCOC(=O)c1c(NC(=O)CSc2nc3ccccc3c(=O)n2-c2ccccc2)sc(C(C)=O)c1C 13.3 µM, COc1cc2c(cc1OC)C(COc1ccc3c(C)cc(=O)oc3c1)N(C(=O)c1ccccc1C)CC2 (stereo not given) 15 µM, Cc1ccc(C(=O)N/N=C/c2ccc([N+](=O)[O-])s2)cc1 5.96 µM, COC(=O)c1ccc2nc(C)cc(Nc3ccc(O)cc3)c2c1 9.44 µM, C=C[C@]1(C)C[C@@H](OC(=O)CSC(C)(C)CNC(=O)[C@H](N)C(C)C)[C@]2(C)[C@H](C)CC[C@]3(CCC(=O)[C@H]32)[C@@H](C)[C@@H]1O 8.41 µM, COc1cccc(C(=O)N2CCC(N3C[C@H](O)C[C@H]3C(=O)N3CCc4ccccc4C3)CC2)c1 8.41 µM, CCOC(=O)c1c(S(=O)(=O)N2CCCC(C(=O)N3CCN(c4cccc(C)c4C)CC3)C2)c(C)n(C)c1C (stereo not given) 1.06 µM, COc1ccccc1CN1CCn2c(nn(-c3ccc([N+](=O)[O-])cc3)c2=O)C1 5.96 µM, CCOc1ccccc1NC(=O)Nc1ccc2nc(N3CCN(C)CC3)cc(C)c2c1 1.33 µM, CN1CCC(Nc2ncc3ncnc(Nc4ccc(F)c(Cl)c4)c3n2)CC1 10.6 µM, O=S(=O)(c1ccc(F)cc1)N1CCN(C(=S)NCCc2ccccc2)CC1 5.96 µM, CN(C)c1ccc2ncc(Nc3ccc(Oc4ccccc4)cc3)n2n1 8.63 µM, CCCCC(=O)NC(c1ccccc1OC)c1ccc2cccnc2c1O (stereo not given) 5.31 µM, COc1cc(Cl)c(C)cc1NC(C)C(=O)Nc1cc(C(F)(F)F)ccc1N1CCOCC1 (stereo not given) 0.422 µM, Cc1cc(C)c(CNC(=O)c2cc(-c3ccnn3C)cc3c2OCCN3C(C)C)c(=O)[nH]1 15.3 µM, Cc1nn(-c2ccccc2)c2c1C(c1cccnc1)N1C=C(S(=O)(=O)N3CCCCC3)C=CC1=N2 (stereo not given) 15 µM, CCOc1ccccc1CN1CCC2(CCN(CCC(C)C)CC2)Oc2ccccc21 3.35 µM, CN(C)CCNC(=O)c1ccc2c(c1)N(Cc1c(F)cccc1Cl)C(=O)c1ccccc1S2 2.11 µM, O=C1CC(c2ccccc2)N(Cc2ccncc2)CCCN(S(=O)(=O)c2cccc(F)c2)CCN1 (stereo not given) 4.73 µM, Cc1ccc(C)c(NC(=O)CN(C)C(=O)c2ccc(-c3cccc(C(F)(F)F)c3)o2)c1 2.11 µM, O=C(c1cc(NC(=O)C23CC4CC(CC(C4)C2)C3)cc(NC(=O)C23CC4CC(CC(C4)C2)C3)c1)N1CCCCC1 5.96 µM, CCN(c1ccccc1)S(=O)(=O)c1cc(Br)cc2c1N(C(=O)C1CC1)CC2 2.99 µM, CC1CCCCN1Cc1c(O)ccc2c(=O)c(-c3nc4ccccc4s3)c(N)oc12 (stereo not given) 1.06 µM, CCOC(=O)c1nnn(-c2nonc2N)c1-c1ccc(Cl)cc1 5.31 µM, CCOC(=O)c1nnn(-c2nonc2N)c1-c1ccc(OC)cc1 5.31 µM, CCOC(=O)c1nnn(-c2nonc2N)c1-c1ccc(C)cc1 5.31 µM, CCOC(=O)c1nnn(-c2nonc2N)c1-c1ccc(Br)cc1 2.66 µM, Oc1c(C(Nc2ccccn2)c2ccccc2F)ccc2cccnc12 (stereo not given) 9.44 µM, c1ccc(-c2ccc3ncc(Nc4cccnc4)n3n2)cc1 4.85 µM, COc1ccc(NC2=C(c3ccc(OC)cc3)C(=O)c3ccccc32)cc1 5.96 µM, CC(C)(C)n1nnnc1C(c1cccnc1)N(Cc1ccccc1)Cc1ccco1 (stereo not given) 5.31 µM, COCCOc1cc(-c2noc([C@@H]3CCCN3CC3CC3)n2)ccn1 15.3 µM, COc1ccc(/C=C/C(=O)Nc2ccc3nc4c(c(Nc5ccccc5OC)c3c2)CCCC4)cc1 3.35 µM, CCN1CCN(c2cc(C)c3cc(NC(=O)c4ccc(Br)o4)ccc3n2)CC1 6.68 µM, Cc1nn2c(c1-c1ccccc1OCc1ccccc1)N(Cc1ccccc1)CCC2 15.3 µM, COc1cccc(-c2c(C#N)c(N)nc3c2c(C)nn3-c2ccccc2)c1O 1.5 µM, COc1cc2nc(SCc3ccc(F)cc3)n3nc(CCn4c(C)nc5ccccc54)nc3c2cc1OC 2.99 µM, COc1cc(O)c(C(CCN2CCCC(C)C2)c2ccc3c(c2)OCO3)c(OC)c1 (stereo not given) 0.531 µM

Activity change, negative = inhibition, inactive:
CCOc1cccc(C2Nc3ccccc3-c3cc(C)nn32)c1O (stereo not given) -12%, Cc1n[nH]c(=S)n(/N=C/c2cccs2)c1=O 16.4%, CCOc1c(CNCCSc2nnnn2C)cccc1OC -28%, CS(=O)(=O)N1CCC(C2CCN(C(=O)Cc3ccc(Cl)cc3)C2)CC1 (stereo not given) -3.31%, COc1ccccc1N1CCN([C@H]2[C@@H]3OC[C@@H](O3)[C@@H](N(CC3CC3)CC3CC3)[C@@H]2O)CC1 16.2%, COCC(=O)NC[C@H]1CCN(Cc2ccc(Cl)cc2)C[C@H]1N(C)C 13.5%, COc1ccc(CN2CCCC3(CNc4ccccc4[S+](=O)([O-])N3)C2)cc1 (stereo not given) -16.7%, CC(C)c1noc(-c2cccn3c(CNC(=O)c4nccc5ccccc45)nnc23)n1 0%, O=C(O)c1ccc(C2SCC(=O)N2Cc2ccco2)cc1 (stereo not given) 2.49%, CC(=O)N1CCN([C@H]2[C@@H]3OC[C@@H](O3)[C@@H](NC(=O)Nc3ccccc3)[C@@H]2O)CC1 7.1% [at 43.1 µM], COc1ccc(C(=O)Nc2cc(-c3nc4ccccc4s3)ccc2OC)cc1 21.4%, CN(C)c1ccc(C(=O)NCc2nnc3cc(-c4nc(C5CC5)no4)ccn23)cc1 8.1%, O=C(Cn1cc(-c2nnnn2-c2ccc(Cl)cc2)c(=O)c2ccccc21)c1ccccc1 10%, Cc1ccc(-c2cc3c(=O)n(CCNC(=O)c4cccnc4)ccn3n2)c(C)c1 -19.2%, Cc1cc(C)cc(N2CCN(c3cc(C4CC(O)C4)nc(C)n3)CC2=O)c1 (stereo not given) 6.34%, CN(CC1CCOCC1)S(=O)(=O)c1ccc(C(F)(F)F)cc1 -9.41%, Cc1ccc(-c2noc(CCC(=O)Nc3ccc(C)cn3)n2)cc1 16.8%, COc1cc(NC(=O)c2cc(-c3cccs3)on2)c(OC)cc1Cl 4.63%, COc1ccccc1Cn1cc(C(=O)c2ccc(C)cc2)c(=O)c2cc(C)ccc21 -9.93%, CCOCCc1nnc(NC(=O)C(=O)c2cc(C)n(-c3ccc(C)c(C)c3)c2C)s1 2.27%, COc1ccc(-c2noc(-c3cccn3CC(=O)NC(C)C)n2)cc1F 14.4%, O=C(NCc1cc(F)ccc1F)C1CCN(c2cn[nH]c(=O)c2)C1 (stereo not given) 14%, N#Cc1cccc(-c2cn3c(n2)N(C(=O)CC2CCCC2)CCC3)c1 -24.1%, Cc1cn2nc(C(=O)Nc3ccc4c(c3)OCCO4)cc2c(N(C)Cc2ccccc2)n1 -6.41%, Cc1c(Cl)cccc1NC(=O)CCCn1nc(C)c2sc3ccccc3c2c1=O 12%, CCCOc1cccc(C(=O)Nc2ccc(-c3cc4ccccc4oc3=O)c(C)c2)c1 -6.71%, Cc1ccc(CC(=O)NCc2nnc3c(-c4nc(C(C)C)no4)cccn23)cc1 2.86%, COC1C(=O)N(c2cccc(F)c2)C12CCN(C(=O)c1cc3ccccc3[nH]1)CC2 (stereo not given) -71.7%, Cc1cccc(NC(=O)Cn2c(C)cc3nc4n(c(=O)c32)CCCCC4)c1C -16.8%, COCC(=O)N1CCc2nc(-c3ccccc3)nc(-c3ccc(Cl)cc3)c2C1 0%, O=C(N[C@H]1CCN2C(=O)c3ccccc3NC(=O)[C@@H]2C1)c1cccs1 27.3% [at 43.1 µM], COc1ccc2c(c1)CCN=C2C[C@H]1CN(C(=O)NC(C)C)CC[C@H]1CC(=O)O 40.3% [at 43.1 µM], COc1ccc(/C=C/C(=O)NCCc2ccc(OC)c(OC)c2)cc1 10.2%, Nc1ccc2nc(-c3cccs3)[nH]c2c1 -28.3%, Cc1ccc(NC(=O)CCSc2nc(-c3ccco3)cc(C(F)(F)F)n2)cc1F -6.22%, O=C(Nc1ccc2c(c1)C(=O)N1CCC[C@H]1C(=O)N2)c1cc(-c2ccccc2)n[nH]1 -18.8%, Clc1ccc(-c2nc(N3CCOCC3)nc3ccccc23)cc1 7.5%, COc1nc2ccccc2nc1CCC(=O)N[C@H]1COC[C@H]1Cc1cc(C)no1 41.7%, Cc1cn2nc(C(=O)NCc3ccccc3Cl)cc2c(=O)[nH]1 -12.1%, COCCNc1nc2cc(C(=O)N3CC[C@H](CO)[C@@H](O)C3)ccc2n1C 19%, COc1ccc(S(=O)(=O)N2CCC(CC(=O)NCc3ccccc3)C2)cc1 (stereo not given) 3.39%, CN(C)C[C@@H]1CN(Cc2ccccc2)C[C@H]1NC(=O)c1ccncn1 -1.84%, Fc1ccccc1Cn1nnc2c(-n3ccnc3)ncnc21 4.31%, COc1ccc(C(=O)N2CCCC(n3cc(-c4nc(C(C)C)no4)nn3)C2)cn1 (stereo not given) 0.265%
